According to PubChem BioAssay (NCI):
Compounds without any hit were thinned out: in the full panel of roughly 79,000, 15% have a hit. Activity calls are given as the source filed them. Cut-off read from the data, not from the text of the source: active = growth inhibition above about 70%; inactive = the rest.

What was measured:
[1] = NCI Yeast Anticancer Drug Screen. Data for the rad52 strain (AID 147);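 note: 0% = growth of vehicle-treated control cultures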; settings: S. cerevisiae rad52 mutant growth inhibition, stronger effect = higher value
In short: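 The repair-mutant yeast strain was incubated with compounds, then growth was read and inhibition derived relative to vehicle.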

[2] = NCI Yeast Anticancer Drug Screen. Data for the rad50EPP+ strain (AID 151);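 note: 0% = growth of vehicle-treated control cultures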; settings: S. cerevisiae rad50 mutant strain, stronger effect = higher value
In short: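 Vehicle-normalised growth inhibition; rad50EPP+ yeast strain, altered in DNA damage repair, compound-treated.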

[3] = NCI Yeast Anticancer Drug Screen. Data for the mgt1 strain (AID 153); settings: S. cerevisiae mgt1 mutant growth inhibition, stronger effect = higher value
In short: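 Vehicle-normalized growth inhibition is determined in mgt1 yeast, a strain selected for a defined alteration in DNA repair or cell cycle control.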

[4] = NCI Yeast Anticancer Drug Screen. Data for the rad50 strain (AID 155);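 note: 0% = growth of vehicle-only cultures of the same strain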; settings: S. cerevisiae rad50 strain growth inhibition, stronger effect = higher value
In short: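 Growth of the mutant yeast was measured after compound exposure and referenced to vehicle-treated cultures.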

[5] = NCI Yeast Anticancer Drug Screen. Data for the mec2-1 strain (AID 157); settings: S. cerevisiae mec2-1 strain, stronger effect = higher value
In short: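 Mutant yeast (mec2-1) grown with compound; growth inhibition relative to vehicle control reported.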

[6] = NCI Yeast Anticancer Drug Screen. Data for the rad14 strain (AID 159);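 note: 0% = growth of vehicle-treated control cultures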; settings: S. cerevisiae rad14 strain growth inhibition, stronger effect = higher value
In short: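 Here, inhibition of yeast growth was measured after compound exposure, using a strain with a genetic defect in DNA damage repair and vehicle-treated cultures as the reference.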

[7] = NCI Yeast Anticancer Drug Screen. Data for the sgs1 mgt1 strain (AID 161);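 note: 0% = growth of cultures given vehicle only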; settings: S. cerevisiae sgs1 mgt1 strain, stronger effect = higher value
In short: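 This yeast growth screen uses a strain with defined DNA-repair lesions; compound-treated growth is compared with vehicle-treated growth.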

[8] = NCI Yeast Anticancer Drug Screen. Data for the bub3 strain (AID 167); settings: S. cerevisiae bub3 mutant strain, stronger effect = higher value
In short: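 Whole-cell yeast assay. The mutant strain was incubated with compounds, and growth inhibition was determined by comparison with vehicle-treated cells.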

[9] = NCI Yeast Anticancer Drug Screen. Data for the wt2 strain (AID 169);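 note: 0% = growth of vehicle-treated yeast cultures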; settings: S. cerevisiae wt2 strain growth inhibition, stronger effect = higher value
In short: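 Against vehicle-treated controls, the growth of yeast exposed to each compound was compared, and the inhibition was recorded.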

[10] = NCI Yeast Anticancer Drug Screen. Data for the mlh1 strain (AID 171);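 note: 0% = growth of vehicle-treated control cultures of the same strain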; settings: S. cerevisiae mlh1 strain growth inhibition, stronger effect = higher value
In short: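 Measured: yeast growth. Reference: vehicle-treated controls. Organism: strain with a defined alteration affecting DNA damage repair or cell cycle control, treated with compound.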

[11] = NCI Yeast Anticancer Drug Screen. Data for the sgs1 strain (AID 173);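 note: 0% = growth of vehicle-only control cultures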; settings: S. cerevisiae sgs1 mutant, stronger effect = higher value
In short: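 Each compound was added to cultures of the altered yeast strain. Growth was recorded, and inhibition was derived by comparison with vehicle controls.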

[12] = NCI Yeast Anticancer Drug Screen. Data for the CLN2oe strain (AID 163);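 note: 0% = growth of vehicle-only control cultures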; settings: S. cerevisiae CLN2oe strain, stronger effect = higher value
In short: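 Compounds are applied to yeast harbouring a defined cell-cycle control change; reduced growth compared with vehicle-treated controls gives the value.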

[13] = NCI Yeast Anticancer Drug Screen. Data for the cln2 rad14 strain (AID 165);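 note: 0% = growth equal to vehicle treated cultures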; settings: S. cerevisiae cln2 rad14 strain, stronger effect = higher value
In short: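 Readout is yeast growth inhibition versus vehicle-treated controls, using a strain with cln2 and rad14 alterations exposed to compound.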

[14] = NCI Yeast Anticancer Drug Screen. Data for the mlh1 rad18 strain (AID 175); settings: S. cerevisiae mlh1 rad18 strain growth inhibition, stronger effect = higher value
In short: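 Genetically defined yeast (DNA repair-deficient) exposed to compounds; growth inhibition determined relative to vehicle.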

[15] = NCI Yeast Anticancer Drug Screen. Data for the rad18 strain (AID 177); settings: S. cerevisiae rad18 mutant growth inhibition, stronger effect = higher value
In short: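 Vehicle-treated cultures served as the baseline for scoring compound-induced growth inhibition in DNA-repair-mutant yeast.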

[16] = at 5.0 µM (retest, dose inferred, filed as 0.5)
[17] = at 50.0 µM (retest, dose inferred, filed as 5.0)

Measured: growth inhibition

C=C(C(=C)n1nnc(C(=O)OC)c1C(=O)OC)n1nnc(C(=O)OC)c1C(=O)OC
inactive: [1]; at 1.2 µM 0% | [1]; at 3.7 µM 2% | [1]; at 11.0 µM 3% | [1]; at 33.0 µM 0% | [1]; at 100.0 µM 0% | [2]; at 1.2 µM 0% | [2]; at 3.7 µM -1% | [2]; at 11.0 µM -1% | [2]; at 33.0 µM -2% | [2]; at 100.0 µM 0% | [3]; at 1.2 µM 0% | [3]; at 3.7 µM 5% | [3]; at 11.0 µM 0% | [3]; at 33.0 µM -1% | [3]; at 100.0 µM -3% | [4]; at 1.2 µM 0% | [4]; at 3.7 µM 1% | [4]; [16] 3% | [4]; at 11.0 µM 0% | [4]; at 33.0 µM 0% | [4]; [17] 2% | [4]; at 50.0 µM 27.1% | [4]; at 100.0 µM -2% | [5]; at 1.2 µM -5% | [5]; at 3.7 µM -5% | [5]; [16] -1% | [5]; at 11.0 µM -3% | [5]; at 33.0 µM -2% | [5]; [17] -1% | [5]; at 50.0 µM 51.9% | [5]; at 100.0 µM -5% | [6]; at 1.2 µM 1% | [6]; at 3.7 µM 3% | [6]; at 11.0 µM 3% | [6]; at 33.0 µM 3% | [6]; at 100.0 µM 1% | [7]; [16] 10% | [7]; [17] -3% | [7]; at 50.0 µM 51% | [8]; at 1.2 µM -1% | [8]; at 3.7 µM -3% | [8]; [16] 2% | [8]; at 11.0 µM -3% | [8]; at 33.0 µM -5% | [8]; [17] 2% | [8]; at 50.0 µM 66.4% | [8]; at 100.0 µM -4% | [9]; at 1.2 µM -1% | [9]; at 3.7 µM -1% | [9]; at 11.0 µM 1% | [9]; at 33.0 µM -1% | [9]; at 100.0 µM 0% | [10]; at 1.2 µM -1% | [10]; at 3.7 µM -2% | [10]; at 11.0 µM 0% | [10]; at 33.0 µM 0% | [10]; at 100.0 µM 0% | [11]; at 1.2 µM 0% | [11]; at 3.7 µM -1% | [11]; at 11.0 µM -2% | [11]; at 33.0 µM 0% | [11]; at 100.0 µM 0%

O=C1c2ccccc2C(=O)N1CCCC(=O)n1cc(F)c(=O)[nH]c1=O
active: [2]; at 100.0 µM 88% | [3]; at 33.0 µM 74% | [3]; at 100.0 µM 91% | [4]; at 50.0 µM 71.3% | [4]; at 100.0 µM 79% | [5]; at 33.0 µM 73% | [5]; [17] 88% | [5]; at 50.0 µM 83.2% | [5]; at 100.0 µM 93% | [7]; at 50.0 µM 85.2% | [9]; at 100.0 µM 82% | [10]; at 100.0 µM 78% | [11]; at 33.0 µM 72% | [11]; at 100.0 µM 88%
inactive: [1]; at 1.2 µM -31% | [1]; at 3.7 µM -33% | [1]; at 11.0 µM 0% | [1]; at 33.0 µM 29% | [1]; at 100.0 µM 8% | [2]; at 1.2 µM -25% | [2]; at 3.7 µM -16% | [2]; at 11.0 µM 27% | [2]; at 33.0 µM 69% | [3]; at 1.2 µM 5% | [3]; at 3.7 µM 23% | [3]; at 11.0 µM 47% | [4]; at 1.2 µM -3% | [4]; at 3.7 µM 2% | [4]; [16] 27% | [4]; at 11.0 µM 18% | [4]; at 33.0 µM 51% | [4]; [17] 66% | [5]; at 1.2 µM -24% | [5]; at 3.7 µM -19% | [5]; [16] 20% | [5]; at 11.0 µM 18% | [7]; [16] 24% | [7]; [17] 64% | [12]; at 1.2 µM 2% | [12]; at 3.7 µM 19% | [12]; at 11.0 µM -19% | [12]; at 33.0 µM 10% | [12]; at 100.0 µM 38% | [13]; [16] 30% | [13]; [17] 61% | [13]; at 50.0 µM 27.1% | [8]; at 1.2 µM 9% | [8]; at 3.7 µM 17% | [8]; [16] 11% | [8]; at 11.0 µM 10% | [8]; at 33.0 µM 45% | [8]; [17] 19% | [8]; at 50.0 µM 46.5% | [8]; at 100.0 µM 60% | [9]; at 1.2 µM -19% | [9]; at 3.7 µM -12% | [9]; at 11.0 µM 16% | [9]; at 33.0 µM 56% | [10]; at 1.2 µM -20% | [10]; at 3.7 µM -18% | [10]; at 11.0 µM 17% | [10]; at 33.0 µM 59% | [11]; at 1.2 µM -14% | [11]; at 3.7 µM 7% | [11]; at 11.0 µM 41% | [14]; [16] 39% | [14]; [17] 68% | [14]; at 50.0 µM 60.2% | [15]; at 1.2 µM 11% | [15]; at 3.7 µM 5% | [15]; at 11.0 µM 14% | [15]; at 33.0 µM 42% | [15]; at 100.0 µM 68%
